A selection: hits, their analogues and other compounds. The true share with any hit is near 4.9%.
HSP90 refold inh: inhibitors of HSP90 luciferase refolding in rabbit reticulocyte lysate | 290,000 tested, 0.91% active | luciferase refolding luminescence, 3 h | inhibition, % at 5.6 µM;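 active = inhibition above the screen-wide mean plus 3 SD, computed separately per campaign, cut at about 16% in these data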;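 also: 0% = DMSO wells and 100% = 60 µM geldanamycin wells; inhibitors lower the luminescence because luciferase stays unfolded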
HSF1 activator: increases HSF-1 driven luciferase reporter signal | NIH3T3-HGL HSF-1 luciferase reporter, MG132, 8 h; 100% = twice DMSO control signal | activation, % at 9 µM | 300,000 tested, 1.7% active;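 active = mean replicate activation of at least 50% with a set share of replicates each reaching 50%; inconclusive = only one of those two conditions met; inactive = mean below 50% and too few replicates reaching it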;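 also: 0% = median of the neutral control wells and 100% = twice that signal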
HSF1 inhib: HSF1 inhibition; NIH3T3-HGL HSE-luciferase, MG132-induced, luminescence 8 h; active compounds read low; activity change, negative = inhibition, % at 7.5 µM (by protocol); AID 2098; 300,000 tested, 0.77% active;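 active = more than half of replicate wells show activity change below -50%, luminescence cut by over half; inconclusive = some wells, but at most half, below -50%; inactive = no replicate well below -50%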;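 also: luciferase reports HSF-1 transcriptional activity via heat shock element; 0% = median of DMSO wells and -100% = zero luminescence signal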
MPTP block: permeability transition pore inhibition; isolated mouse mitochondria, Ca2+ swelling absorbance, 30 min; 360,000 tested, 1.4% active; inhibition, % at 10 µM;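 active = inhibition of 50% or more, scaled per plate between neutral and stimulator controls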;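 also: 0% = DMSO wells given calcium and 100% = 1 mM EGTA wells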
dFosB act: activators of mouse delta FosB homodimer; P13346; activation, % at 25 µM; purified delta FosB, TAMRA-CDK5 oligo fluorescence polarization; percent of positive-control signal above neutral wells; 340,000 tested, 0.99% active;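 active = mean activation above about 17%, with every replicate also reaching it, limit read from the data, passing the limit was not always enough; inconclusive = only one of the two conditions met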
Target sequence (P13346 whole entry, looked up): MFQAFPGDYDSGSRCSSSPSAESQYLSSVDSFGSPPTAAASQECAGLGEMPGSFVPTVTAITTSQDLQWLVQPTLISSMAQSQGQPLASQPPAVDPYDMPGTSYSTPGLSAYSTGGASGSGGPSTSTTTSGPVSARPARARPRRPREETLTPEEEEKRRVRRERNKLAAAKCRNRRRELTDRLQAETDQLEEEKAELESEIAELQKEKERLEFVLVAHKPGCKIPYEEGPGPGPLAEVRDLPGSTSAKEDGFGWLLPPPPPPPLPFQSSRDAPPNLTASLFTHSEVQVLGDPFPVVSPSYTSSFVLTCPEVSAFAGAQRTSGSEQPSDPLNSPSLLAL
Platelet DG rel: modulates dense granule release in human platelets | human platelet-rich plasma, SFLLRN dense granule ATP release, luminescence | inhibition, %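 (compounds screened at 7.5 µM in platelet-rich plasma)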 | 300,000 tested, 0.22% active | AID 1663;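 active = mean replicate score, as percent of positive control, at or above 50; inconclusive = mean below 50 but at least one replicate at or above 50; inactive = mean and every replicate below 50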
Rh123 counter: mitochondrial membrane potential, counter-screen. shares compounds with MPTP block. isolated mitochondria, Rhodamine 123 fluorescence. inhibition, % at 10 µM. 5,000 tested, 78% active. AID 624504; in the data active = inhibition above about 22%;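 also: 0% = DMSO vehicle and 100% = positive control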
MPTP swell DR: dose response confirmation of mitochondrial permeability transition pore inhibitors; shares compounds with MPTP block; AID 651561; isolated mitochondria swelling, absorbance; 780 tested, 58% active; IC50, µM; in the data active = IC50 below about 20 µM
MPTP counter DR: counter-screen for mitochondrial permeability transition pore inhibitors, dose response; shares compounds with MPTP block; isolated mitochondria counterscreen, fluorescence read-out; IC50, µM; 780 tested, 49% active; in the data active = IC50 below about 80 µM
Numbers without * were called inactive; i = inactive; ? = inconclusive; . = not tested or not shown; ! = not confirmed by another sample.

SMILES | HSP90 refold inh | HSF1 activator | HSF1 inhib | MPTP block | dFosB act | Platelet DG rel | Rh123 counter | others
Cc1nc(SCC(=O)N2CCOCC2)c2c3c(sc2n1)CCC3 | . | . | . | 2 | -2 | . | .
O=S(=O)(Nc1nc2ccccc2nc1N1CCN(c2ccccc2)CC1)c1ccc(F)cc1 | -1 | ? | 7 | 79* | -10 | 14 | 72*
Cc1cc(C(=O)CSc2nncs2)c(C)n1-c1c(C)n(C)n(-c2ccccc2)c1=O | -1 | -9 | -3 | 0 | -2 | 3 | .
Cc1ccc(Nc2ccc([N+](=O)[O-])cn2)cc1Cl | -6 | 50 | 14 | 75* | 8 | 3 | 69*
O=C(N/N=C/C1C(c2ccccc2)C1(Cl)Cl)c1cccc(Cl)c1 (configuration not stated) | 3 | 18 | 0 | 75* | -9 | 1 | 80*
CCn1nc(C)cc1C(=O)n1nc(C)c(Sc2ncccn2)c1C | -4 | . | . | 69* | -4 | . | 27*
Cc1ccc(NC(=O)Cc2ccc(Cl)c(Cl)c2)cc1S(=O)(=O)N(C)C | 1 | 4 | 1 | 88* | -3 | 19 | 88*
O=C(Cn1c(=O)oc2ccccc21)Nc1ccc2c(c1)OCCO2 | 1 | 0 | -5 | 0 | -11 | 1 | .
Nc1ncc(Br)cc1S(=O)(=O)Nc1cc(C(F)(F)F)cc(C(F)(F)F)c1 | -8 | -7 | -2 | 85* | -4 | 0 | 85*
CC(C)Sc1nnc(NC(=O)c2ccc3c(c2)OCO3)s1 | -3 | 25 | 14 | -1 | 1 | 14 | .
Cc1cc(C)cc(N2C(=O)CSC2c2ccccn2)c1 (configuration not stated) | -2 | 10 | 13 | -1 | -3 | -5 | .
CCOc1ccc(S(=O)(=O)N(C)c2ccc(OCC(=O)Nc3nc4ccccc4s3)cc2)cc1 | 2 | 1 | 5 | 96* | 3 | 11 | 80*
O=c1c2c(-c3ccccc3)csc2nc2c3ccccc3c(NCCN3CCOCC3)nn12 | 6 | 44 | 15 | 58* | -202 | 4 | -17
CC1(C)CC(=O)C(C=NCC2CCN(C(=O)Cc3ccccc3)CC2)=C(O)C1 | 0 | 7 | 6 | 2 | -17 | 2 | .
O=[N+]([O-])c1ccc(NN=Cc2ccccc2O)nc1 | . | . | . | 8 | 6 | . | .
CCOC(=O)COc1ccc(S(=O)(=O)NCc2ccco2)cc1 | 2 | -4 | -1 | -2 | -9 | -5 | .
N=c1c2c(-c3ccccc3)c(-c3ccccc3)n(Cc3ccco3)c2ncn1CCO | -5 | 16 | 11 | 81* | 2 | -4 | -3
N#CC1=C(N)NC(SCC(=O)Nc2ccc(Br)cc2)=C(C#N)C12CCCCC2 | 1 | 30 | 15 | 89* | -8 | -1 | 89*
C[C@H](O)[C@@H]1C(=O)N2CCc3c([nH]c4ccccc34)[C@@H]2C[C@@H]1N(C)Cc1ccc2c(c1)OCO2 | . | . | . | -1 | . | . | .
CCN1CCN(C(=O)c2ccc(COc3ccc(Cl)cc3)o2)CC1 | -3 | 31 | 7 | 3 | -11 | 14 | .
CC1CCC(C(C)C)C(OCC(O)CNC(C)(C)C)C1 (configuration not stated) | 0 | 7 | 7 | 1 | 3 | -4 | .
CC(=O)C1=C(C)NC(SCC(=O)c2ccc(Cl)cc2)=C(C#N)C1c1ccco1 (configuration not stated) | 3 | 29 | 21 | 2 | -5 | -14 | .
Cc1cc2oc(=O)cc(CN3CCCCC3)c2cc1O | 1 | 21 | 1 | 0 | -8 | 0 | .
O=C1NCN(c2ccccc2)C12CCN(CCCC(c1ccc(F)cc1)c1ccc(F)cc1)CC2 | 0 | -5 | 4 | 100* | ? | -4 | -25 | MPTP swell DR=7.3*;MPTP counter DR=31*
C=CCN(C)CC/C=C1\c2ccccc2CSc2ccccc21 | -2 | -9 | -3 | 74* | 3 | 9 | -2 | MPTP swell DR=18*;MPTP counter DR=74*
SMILES | HSP90 refold inh | HSF1 activator | HSF1 inhib | MPTP block | dFosB act | Platelet DG rel | Rh123 counter | others
Cc1ccc(/C=N/Nc2ccc(C(=O)O)cc2)o1 | 12 | 1 | -3 | 0 | -1 | 33 | .
O=C(COC(=O)COc1ccc2c(c1)CCC2)Nc1ccccc1 | . | . | . | 0 | 1 | . | .
CS(=O)(=O)c1ccc2nc(NC(=O)c3ccco3)sc2c1 | 4 | 14 | 16 | -1 | -16 | 11 | .
O=C1c2c(O)ccc(O)c2C(=O)c2c(NCCNCCO)ccc(NCCNCCO)c21 | . | . | . | 106*! | -276 | . | -45
Cc1nn(-c2ccccc2)c(N)c1Sc1cccc([N+](=O)[O-])c1 | -3 | 7 | 3 | 2 | 0 | -1 | .
COCCCN(C(=S)Nc1cc(Cl)cc(Cl)c1)C(C)c1ccccn1 (configuration not stated) | -5 | -14 | 3 | 91* | -9 | 0 | 87*
Cc1cc(C)c(C(=O)Nc2ccc(Br)c(C(F)(F)F)c2)c(C)c1 | 1 | 0 | 1 | 58* | 5 | -11 | 83*
COc1cc(C2SCCS2)cc(Br)c1Oc1ncccc1[N+](=O)[O-] | -1 | 11 | -6 | 58* | -11 | -11 | 33*
COC(=O)c1cccc(NC(=O)Nc2ccc(Cl)cc2)c1 | -3 | 16 | 2 | 77* | -12 | 4 | 92*
O=C(Nc1ccc(Cl)c(Cl)c1)Nc1nccs1 | 1 | 4 | 6 | 87* | -4 | 7 | 68*
COc1ccccc1NS(=O)(=O)c1cccc(NC(=O)Nc2cccc(Cl)c2)c1 | -6 | 3 | -3 | 81* | -1 | -14 | 76*
CCc1ccc(O)c(CNCCNCc2cc(CC)ccc2O)c1 | . | -5 | -4 | 95* | -5 | -3 | 4
CSc1cccc(NC(=O)/C=C/c2ccc(Cl)cc2)c1 | -3 | 31 | 19 | 90* | -4 | 4 | 90*
CC12CC(O)C3C(CCC4=CC(=O)CCC43C)C1CCC2=CCO (configuration not stated) | . | . | . | 0 | 7 | . | .
CC(NCC(O)COc1ccc(Br)cc1)c1ccccc1 (configuration not stated) | -4 | 22 | -2 | 81* | -4 | 14 | -8 | MPTP swell DR=5.5*;MPTP counter DR=>80
Cc1ccc(NC(=S)/C(C#N)=C2/Nc3ccccc3S2)cc1 | . | . | . | 65* | . | . | 39*
CCOC(=O)c1c(C)[nH]c(C(=O)COC(=O)CCSc2ccccc2)c1C | 0 | 16 | 1 | 1 | -8 | -1 | .
O=C(COc1ccc(Cc2ccccc2)cc1)c1ccc(F)cc1 | 4 | 22 | 26 | 3 | -3 | 17 | .
O=C(Cc1ccc(S(=O)(=O)N2CCOCC2)s1)Nc1cc(C(F)(F)F)ccc1N1CCCC1 | . | 14 | 15 | -1 | -3 | 0 | .
